Results: publication PMC7819943, “Rice protein-binding microarrays: a tool to detect cis-acting elements near promoter regions in rice”
In all, about 35,000 sequences were measured (“fluorescence intensity (a.u.)”: median about 10,000, highest 2% from about 52,000 on). What follows is part of a selection rich in the highest values, with near analogues and random picks from the rest.

Molecular target: T1, OsWOX13 (Oryza sativa, UniProt Q5QMM3 1-267)
T1 sequence: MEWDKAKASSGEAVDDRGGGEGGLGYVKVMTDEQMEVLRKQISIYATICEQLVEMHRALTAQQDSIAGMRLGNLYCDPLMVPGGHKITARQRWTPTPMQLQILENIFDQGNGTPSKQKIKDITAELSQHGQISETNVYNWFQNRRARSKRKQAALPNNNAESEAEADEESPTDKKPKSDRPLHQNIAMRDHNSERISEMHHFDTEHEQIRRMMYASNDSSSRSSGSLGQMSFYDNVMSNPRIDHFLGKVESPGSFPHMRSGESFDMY
Experiment: protein-binding microarray (RPBM); PBS, 2% BSA, 51.3 ng/ul salmon testes DNA, 50 uM zinc acetate, 200 nM TF, 25 C, 1 h; high values mean tight binding
Conditions: protein: recombinant; tags: N-terminal polyhistidine and DsRed monomer fusion (pET32a); label: CyDye5-dUTP incorporated in the synthesized complementary strand; 3' TTTTT single-stranded linker to array surface; dsDNA, one strand shown
Outline: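 Transcription factors were each fused at the N-terminus to a polyhistidine tag plus DsRed and expressed in E. coli BL21-CodonPlus before Ni–NTA purification. Binding to a double-stranded custom Agilent array was carried out with 200 nM protein at 25 °C for 1 h in PBS, 2% BSA, salmon testes DNA and 50 µM zinc acetate. The binding signal is per-feature fluorescence intensity, in arbitrary units, on an Axon 4000B scanner.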

Going from “CCGAAATTTGTCTCTTAATCATATACCGCACTTTCTGCCACGGAGTCACCTAGTGCAG” to “TATTAATTGGATAAAGTCATCTATATTAATGTGGATAATACGGAGTCACCTAGTGCAG”, the binding signal rises from 16100 fluorescence intensity (a.u.) to 17600 fluorescence intensity (a.u.).

Compared with “CAGGTGCTCTAACTACTATGTAATTGAACCACTGACATGTCGGAGTCACCTAGTGCAG”, “TAAAAGATTTGTATCACAAATTAGTCGCAATTTGTATAATCGGAGTCACCTAGTGCAG” is higher in binding signal: 5510 fluorescence intensity (a.u.) for the first, 9610 fluorescence intensity (a.u.) for the second.

First: TTAATTTGTTGTGATTAACGTGGCATGCATGACACTAAAGCGGAGTCACCTAGTGCAG
Second: AACGCAATCAGTGGGAGATCAATCGCAAAATCACCATCATCGGAGTCACCTAGTGCAG
The binding signal of the first is higher: 26900 fluorescence intensity (a.u.) for the first, 11000 fluorescence intensity (a.u.) for the second.

First: AAACTAAATTTAGACAGGAGTTCAGGTGATGAGTCAATGGCGGAGTCACCTAGTGCAG
Second: CCTAAATTATTCTAAAATTAAAATGTTAATGGGGAAGTATCGGAGTCACCTAGTGCAG
The binding signal of the first is higher: 36800 fluorescence intensity (a.u.) for the first, 19900 fluorescence intensity (a.u.) for the second.

Going from “GATTATAAATTACAAGTGTTAATTTGATGAATTTTGTTATCGGAGTCACCTAGTGCAG” to “CGAGATTGATTAGGACTCGGAATCGATCGGAGTCGGAGTACGGAGTCACCTAGTGCAG”, the binding signal rises from 19500 fluorescence intensity (a.u.) to 54800 fluorescence intensity (a.u.).

Compared with “AGTCACTTGATTTGCTTTATCATAGAGCTTGATGAGATCCCGGAGTCACCTAGTGCAG”, “CCAAACAGATTGAACTCGACGATTGGACGAATACGGCGATCGGAGTCACCTAGTGCAG” is higher in binding signal: 24900 fluorescence intensity (a.u.) for the first, 58900 fluorescence intensity (a.u.) for the second.

First: TATAAATAACTTTGAAGATTGAATCGACATATCATACGATCGGAGTCACCTAGTGCAG
Second: TAAGGTGCAGATTGATTTGCCATCCCAGAGCAGCAGCTTGCGGAGTCACCTAGTGCAG
The binding signal of the first is lower: 21200 fluorescence intensity (a.u.) for the first, 29500 fluorescence intensity (a.u.) for the second.

Compared with “CGGATTGATCGACGGCGAAGAATGAAGCTCACCAGAATTTCGGAGTCACCTAGTGCAG”, “TATTACATCGATCATATTGATTGTCGATTAGTACACCTTACGGAGTCACCTAGTGCAG” is higher in binding signal: 5290 fluorescence intensity (a.u.) for the first, 5790 fluorescence intensity (a.u.) for the second.

First: ATGGAAATTGATTAGGAGATTATTGATGCGATAAGTAGTACGGAGTCACCTAGTGCAG
Second: TCCATTGATTGAGGAATAGTGCCAGCTTTAGATTTGCTCCCGGAGTCACCTAGTGCAG
The binding signal of the first is lower: 37000 fluorescence intensity (a.u.) for the first, 53400 fluorescence intensity (a.u.) for the second.

Compared with “TTCAATTTGATTTTGATTTTAGGTGAATCTATAGATATCACGGAGTCACCTAGTGCAG”, “AACTTAATTTGATAAGAAAATTTAGTGGAGTCACCACAAGCGGAGTCACCTAGTGCAG” is higher in binding signal: 9990 fluorescence intensity (a.u.) for the first, 44100 fluorescence intensity (a.u.) for the second.

Going from “GGAAATATGTTAATTAAAATAATGCAACCCTAATCAGCAACGGAGTCACCTAGTGCAG” to “GATAATGATATGACCATGGTGATTTCGTCAATCTCAATACCGGAGTCACCTAGTGCAG”, the binding signal rises from 10500 fluorescence intensity (a.u.) to 12100 fluorescence intensity (a.u.).

Compared with “CAGACTGACAAGTGACAAGCAGAGGGCATCTCAGTACGCGCGGAGTCACCTAGTGCAG”, “ATCTAGAATTAGATGTGACATATCGTAGTACTATGAACCTCGGAGTCACCTAGTGCAG” is higher in binding signal: 3390 fluorescence intensity (a.u.) for the first, 4830 fluorescence intensity (a.u.) for the second.

Compared with “TGGGCAGCAGCTTGATTTGATTGCTTCATTTATCAAGTTGCGGAGTCACCTAGTGCAG”, “TTCCGGTTCCTGATTGCTTGCTCCACCGATTGACCGATCGCGGAGTCACCTAGTGCAG” is higher in binding signal: 13600 fluorescence intensity (a.u.) for the first, 18100 fluorescence intensity (a.u.) for the second.

First: GAGCTATTGATTGATTGATTGCTGATCGCTTCCAGTTCCACGGAGTCACCTAGTGCAG
Second: TTTGGATTGATCATGGTCATTTGTACTTTTGTAGTCTTTACGGAGTCACCTAGTGCAG
The binding signal of the first is higher: 54700 fluorescence intensity (a.u.) for the first, 21500 fluorescence intensity (a.u.) for the second.

First: CTTGATTGGATCAGGATCATTTGGCATGGTTTACAAGGGCCGGAGTCACCTAGTGCAG
Second: GTGATTGATTCGATTGATTGCCGCATCCACAGTTCTTTTCCGGAGTCACCTAGTGCAG
The binding signal of the first is higher: 65100 fluorescence intensity (a.u.) for the first, 54700 fluorescence intensity (a.u.) for the second.

First: GGGACAATCAGGGATTGTATGGTTTGAAGCTGATTTTGGCCGGAGTCACCTAGTGCAG
Second: ATGGTTGATTGCTTGATCAAGGCATGCATCACTTGCTATGCGGAGTCACCTAGTGCAG
The binding signal of the first is lower: 3320 fluorescence intensity (a.u.) for the first, 55800 fluorescence intensity (a.u.) for the second.

Compared with “AATGCTTGATTGCACTTCGCTGTTCAGTTCATCATGCCTACGGAGTCACCTAGTGCAG”, “GCAAGTGTGATTGATCATTACTTGCTTGGTCTGATGGTTGCGGAGTCACCTAGTGCAG” is higher in binding signal: 27400 fluorescence intensity (a.u.) for the first, 48300 fluorescence intensity (a.u.) for the second.

Compared with “GCTCGATTGCCTTTTCATCATTCACATTGTTCTTCTTCTTCGGAGTCACCTAGTGCAG”, “CCTCATCCCTGATTGTGATTTTCTTTCCACACCACCCGGACGGAGTCACCTAGTGCAG” is higher in binding signal: 11600 fluorescence intensity (a.u.) for the first, 19500 fluorescence intensity (a.u.) for the second.

Compared with “CTCTACAGTAAATCAAACAGTAATCACACTCCAAACAAAACGGAGTCACCTAGTGCAG”, “ATTGGCTAGATTGGAAGCAAGAGAAGCTGCAGCGAAGGCACGGAGTCACCTAGTGCAG” is higher in binding signal: 5420 fluorescence intensity (a.u.) for the first, 7860 fluorescence intensity (a.u.) for the second.

Compared with “TTTGGAAATTATCTATGAATTTACCTAGTTTCATCGTCCACGGAGTCACCTAGTGCAG”, “AGTTTTACAATAAATTTACTGTTATAAATATACATTTAACCGGAGTCACCTAGTGCAG” is higher in binding signal: 4970 fluorescence intensity (a.u.) for the first, 6140 fluorescence intensity (a.u.) for the second.

Going from “TTTGATGGGAATTTGTTTCAGATATGCTTACGTGCACATACGGAGTCACCTAGTGCAG” to “AACTAATTGTTTCTTCAGACTTCTTCAGAGCATTCTCCAGCGGAGTCACCTAGTGCAG”, the binding signal rises from 13800 fluorescence intensity (a.u.) to 36800 fluorescence intensity (a.u.).

“TTGATTGCAGATCAAATGCATGCAATAAGAATGGAGATGGCGGAGTCACCTAGTGCAG” was tested, and the binding signal was 19600 fluorescence intensity (a.u.).
